# How the values were obtained:
# Experiment in all cases: DAPPL (digital affinity profiling via proximity ligation, sequencing); 10 mM Tris-HCl pH 7.5, 50 mM NaCl, 1 mM DTT, 4% glycerol, room temperature, 30 min; GST-TFs on glutathione beads, 16-mer random dsDNA library, 0.1% formaldehyde crosslink after washing; high values mean tight binding
# Details in all cases: protein: recombinant; tags: N-terminal GST; dsDNA, one strand shown
# FLI1 = target: T1, FLI1 (Homo sapiens, UniProt Q01543 1-452)
# T1 sequence: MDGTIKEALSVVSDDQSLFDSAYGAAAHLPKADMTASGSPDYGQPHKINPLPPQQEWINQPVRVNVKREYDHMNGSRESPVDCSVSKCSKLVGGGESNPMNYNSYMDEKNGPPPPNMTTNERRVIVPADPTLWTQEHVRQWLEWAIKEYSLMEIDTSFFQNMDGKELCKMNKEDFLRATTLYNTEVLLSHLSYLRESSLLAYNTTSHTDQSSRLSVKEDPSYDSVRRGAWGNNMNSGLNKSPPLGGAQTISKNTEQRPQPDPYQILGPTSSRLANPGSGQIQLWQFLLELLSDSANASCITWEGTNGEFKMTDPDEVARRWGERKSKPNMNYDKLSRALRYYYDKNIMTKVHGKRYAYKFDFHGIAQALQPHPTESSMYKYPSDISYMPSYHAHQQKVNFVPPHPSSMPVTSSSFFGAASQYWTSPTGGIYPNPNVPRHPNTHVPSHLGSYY
# In short: (§1)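 Human transcription factors were made in yeast as GST fusions, captured on glutathione beads and barcoded with DNA. With a tag-only sample included, the pool was incubated with 200 nmole of a random double-stranded 16-mer DNA library in Tris/NaCl/DTT/glycerol buffer at room temperature for 30 min, then crosslinked with 0.1% formaldehyde after washing, ligated by proximity, amplified and sequenced. For binding signal, each hexamer's read frequency for a factor is divided by its frequency for the tag-only sample.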
# ELK1 = target: T2, ELK1 (Homo sapiens, UniProt P19419 1-428)
# T2 sequence: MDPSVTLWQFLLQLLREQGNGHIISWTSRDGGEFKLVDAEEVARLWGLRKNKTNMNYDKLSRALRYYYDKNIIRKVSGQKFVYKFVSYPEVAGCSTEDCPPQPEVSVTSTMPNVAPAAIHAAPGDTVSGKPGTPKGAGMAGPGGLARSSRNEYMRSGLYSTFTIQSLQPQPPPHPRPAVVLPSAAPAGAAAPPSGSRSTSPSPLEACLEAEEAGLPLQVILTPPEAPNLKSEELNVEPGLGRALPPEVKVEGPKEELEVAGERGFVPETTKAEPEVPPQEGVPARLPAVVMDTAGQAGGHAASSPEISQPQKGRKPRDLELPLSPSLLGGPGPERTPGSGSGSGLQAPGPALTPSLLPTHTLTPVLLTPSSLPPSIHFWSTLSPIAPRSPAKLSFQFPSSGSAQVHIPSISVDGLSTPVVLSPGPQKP
# In short: as §1
# GABPA = target: T3, GABPA (Homo sapiens, UniProt Q06546 1-454)
# T3 sequence: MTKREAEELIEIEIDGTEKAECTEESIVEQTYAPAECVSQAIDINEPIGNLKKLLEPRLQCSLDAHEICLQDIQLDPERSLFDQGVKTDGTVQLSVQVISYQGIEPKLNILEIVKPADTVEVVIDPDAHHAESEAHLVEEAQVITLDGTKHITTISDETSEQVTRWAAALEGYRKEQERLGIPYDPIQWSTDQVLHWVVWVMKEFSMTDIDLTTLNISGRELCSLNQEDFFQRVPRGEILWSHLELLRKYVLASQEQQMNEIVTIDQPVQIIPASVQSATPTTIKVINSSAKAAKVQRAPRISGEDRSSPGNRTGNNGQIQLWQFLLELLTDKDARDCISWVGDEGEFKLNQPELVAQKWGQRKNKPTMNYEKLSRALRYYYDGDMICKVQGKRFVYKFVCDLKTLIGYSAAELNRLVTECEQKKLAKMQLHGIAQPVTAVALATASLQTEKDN
# In short: as §1
# ERG = target: T4, ERG (Homo sapiens, UniProt P11308 1-479)
# T4 sequence: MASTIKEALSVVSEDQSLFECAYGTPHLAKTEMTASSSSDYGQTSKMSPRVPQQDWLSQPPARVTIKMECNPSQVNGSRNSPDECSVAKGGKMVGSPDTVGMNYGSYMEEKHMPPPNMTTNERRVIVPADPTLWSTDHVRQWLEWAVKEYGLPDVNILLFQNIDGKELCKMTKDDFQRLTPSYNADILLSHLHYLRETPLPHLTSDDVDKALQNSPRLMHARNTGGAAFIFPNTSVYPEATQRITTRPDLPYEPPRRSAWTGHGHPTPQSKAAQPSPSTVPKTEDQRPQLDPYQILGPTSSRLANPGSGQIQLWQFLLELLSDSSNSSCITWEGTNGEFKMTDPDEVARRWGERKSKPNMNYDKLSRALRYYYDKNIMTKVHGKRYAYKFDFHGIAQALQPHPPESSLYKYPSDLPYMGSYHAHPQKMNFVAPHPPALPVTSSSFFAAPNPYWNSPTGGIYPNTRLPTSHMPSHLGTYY
# In short: as §1
# ELF1 = ELF1 (Homo sapiens, UniProt P32519 1-619)
# Chain of ELF1 (P32519 whole entry): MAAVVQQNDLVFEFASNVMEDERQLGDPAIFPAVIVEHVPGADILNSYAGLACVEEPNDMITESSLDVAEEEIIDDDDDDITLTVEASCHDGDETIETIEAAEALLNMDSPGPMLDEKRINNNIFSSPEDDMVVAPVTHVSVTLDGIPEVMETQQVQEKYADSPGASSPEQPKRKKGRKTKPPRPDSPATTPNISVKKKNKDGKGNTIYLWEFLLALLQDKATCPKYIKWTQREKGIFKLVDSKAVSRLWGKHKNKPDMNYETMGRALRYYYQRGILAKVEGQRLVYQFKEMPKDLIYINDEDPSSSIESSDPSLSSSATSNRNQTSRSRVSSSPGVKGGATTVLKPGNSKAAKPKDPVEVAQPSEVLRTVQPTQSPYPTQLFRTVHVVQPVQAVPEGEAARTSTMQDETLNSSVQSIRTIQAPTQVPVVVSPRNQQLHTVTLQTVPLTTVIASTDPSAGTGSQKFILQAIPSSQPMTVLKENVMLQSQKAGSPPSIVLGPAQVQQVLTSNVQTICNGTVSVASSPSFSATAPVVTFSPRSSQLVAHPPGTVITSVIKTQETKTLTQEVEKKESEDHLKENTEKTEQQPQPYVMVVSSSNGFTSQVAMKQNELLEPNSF
# In short: as §1
# EHF = target: T5, EHF (Homo sapiens, UniProt Q9NZC4 1-300)
# T5 sequence: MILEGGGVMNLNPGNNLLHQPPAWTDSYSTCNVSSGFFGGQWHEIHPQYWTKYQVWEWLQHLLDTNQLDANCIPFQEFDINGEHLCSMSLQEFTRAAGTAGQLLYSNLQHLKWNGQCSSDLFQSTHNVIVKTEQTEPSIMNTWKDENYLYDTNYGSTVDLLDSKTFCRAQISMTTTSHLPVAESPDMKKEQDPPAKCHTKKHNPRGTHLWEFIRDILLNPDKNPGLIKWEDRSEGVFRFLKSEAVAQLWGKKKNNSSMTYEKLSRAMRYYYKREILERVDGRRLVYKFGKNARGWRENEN
# In short: as §1
# SPI1 = SPI1 (Homo sapiens, UniProt P17947 1-270)
# In short: as §1
# SPIB = SPIB (Homo sapiens, UniProt Q01892 1-262)
# Chain of SPIB (Q01892 whole entry): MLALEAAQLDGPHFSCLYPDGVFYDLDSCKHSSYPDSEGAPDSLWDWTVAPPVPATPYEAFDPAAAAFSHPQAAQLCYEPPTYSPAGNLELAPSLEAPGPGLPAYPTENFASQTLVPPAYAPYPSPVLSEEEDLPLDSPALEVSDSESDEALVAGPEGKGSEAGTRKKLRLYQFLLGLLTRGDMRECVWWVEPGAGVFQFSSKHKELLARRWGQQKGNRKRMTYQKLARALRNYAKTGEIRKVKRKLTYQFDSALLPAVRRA
# In short: as §1
# ELK3 = target: T6, ELK3 (Homo sapiens, UniProt P41970 1-407)
# T6 sequence: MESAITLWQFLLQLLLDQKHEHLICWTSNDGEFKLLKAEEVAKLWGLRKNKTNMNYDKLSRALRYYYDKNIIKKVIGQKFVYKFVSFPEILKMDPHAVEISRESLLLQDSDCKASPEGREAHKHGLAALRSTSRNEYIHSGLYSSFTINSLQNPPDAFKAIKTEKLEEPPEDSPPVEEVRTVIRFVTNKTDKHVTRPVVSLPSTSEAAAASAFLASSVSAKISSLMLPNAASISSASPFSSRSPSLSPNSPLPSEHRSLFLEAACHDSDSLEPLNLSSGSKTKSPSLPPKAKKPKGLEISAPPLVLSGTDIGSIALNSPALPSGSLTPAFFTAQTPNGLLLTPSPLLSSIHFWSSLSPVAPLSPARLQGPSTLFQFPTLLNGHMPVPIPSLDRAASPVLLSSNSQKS
# In short: as §1
# FEV = target: T7, FEV (Homo sapiens, UniProt Q99581 1-238)
# T7 sequence: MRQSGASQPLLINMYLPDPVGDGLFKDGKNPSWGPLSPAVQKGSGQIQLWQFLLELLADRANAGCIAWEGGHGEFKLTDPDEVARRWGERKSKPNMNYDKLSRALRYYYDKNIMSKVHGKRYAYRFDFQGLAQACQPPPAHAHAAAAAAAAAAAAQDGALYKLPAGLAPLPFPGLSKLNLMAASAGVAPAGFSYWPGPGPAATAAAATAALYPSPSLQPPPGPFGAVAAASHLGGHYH
# In short: as §1
# ETV5 = ETV5 (Homo sapiens, UniProt P41161 1-510)
# Chain of ETV5 (P41161 whole entry): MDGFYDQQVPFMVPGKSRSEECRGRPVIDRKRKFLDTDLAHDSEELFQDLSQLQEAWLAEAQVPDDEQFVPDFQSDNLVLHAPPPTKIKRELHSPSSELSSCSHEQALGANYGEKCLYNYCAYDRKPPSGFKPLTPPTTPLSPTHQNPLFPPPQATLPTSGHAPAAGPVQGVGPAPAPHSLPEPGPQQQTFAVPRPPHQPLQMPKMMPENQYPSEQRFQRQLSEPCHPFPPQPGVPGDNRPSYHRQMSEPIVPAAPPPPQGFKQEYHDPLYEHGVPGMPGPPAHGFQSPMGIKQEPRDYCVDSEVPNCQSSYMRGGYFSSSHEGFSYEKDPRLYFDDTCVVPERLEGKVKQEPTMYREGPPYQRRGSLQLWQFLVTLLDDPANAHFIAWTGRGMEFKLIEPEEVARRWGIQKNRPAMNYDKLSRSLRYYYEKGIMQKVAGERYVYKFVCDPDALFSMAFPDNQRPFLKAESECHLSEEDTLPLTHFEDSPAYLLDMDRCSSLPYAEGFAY
# In short: as §1
# SPIC = target: T8, SPIC (Homo sapiens, UniProt Q8N5J4 1-248)
# T8 sequence: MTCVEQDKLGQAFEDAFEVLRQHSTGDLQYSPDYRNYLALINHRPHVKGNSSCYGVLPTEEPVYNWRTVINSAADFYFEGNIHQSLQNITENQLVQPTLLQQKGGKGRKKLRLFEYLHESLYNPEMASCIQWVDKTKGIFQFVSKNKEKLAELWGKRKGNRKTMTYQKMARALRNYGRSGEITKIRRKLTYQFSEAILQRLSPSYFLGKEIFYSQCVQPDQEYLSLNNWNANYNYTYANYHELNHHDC
# In short: as §1
# ELF4 = ELF4 (Homo sapiens, UniProt Q99607 1-663)
# Chain of ELF4 (Q99607 whole entry): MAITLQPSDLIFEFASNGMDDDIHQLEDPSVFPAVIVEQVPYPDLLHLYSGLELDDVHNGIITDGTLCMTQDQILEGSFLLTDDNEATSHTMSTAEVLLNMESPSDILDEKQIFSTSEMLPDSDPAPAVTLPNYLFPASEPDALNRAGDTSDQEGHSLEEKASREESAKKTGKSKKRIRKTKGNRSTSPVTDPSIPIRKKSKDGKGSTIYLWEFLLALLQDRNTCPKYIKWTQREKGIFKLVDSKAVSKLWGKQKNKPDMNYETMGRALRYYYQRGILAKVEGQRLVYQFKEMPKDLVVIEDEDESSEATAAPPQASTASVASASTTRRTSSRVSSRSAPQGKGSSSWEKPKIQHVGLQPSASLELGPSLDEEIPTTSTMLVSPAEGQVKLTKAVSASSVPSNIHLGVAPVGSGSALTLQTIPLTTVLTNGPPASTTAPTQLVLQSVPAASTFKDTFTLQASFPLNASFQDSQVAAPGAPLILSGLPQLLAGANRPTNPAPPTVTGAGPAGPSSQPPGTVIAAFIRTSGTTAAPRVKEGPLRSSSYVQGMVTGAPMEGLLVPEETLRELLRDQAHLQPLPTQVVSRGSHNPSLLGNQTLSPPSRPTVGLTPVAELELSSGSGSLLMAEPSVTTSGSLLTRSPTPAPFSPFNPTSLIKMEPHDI
# In short: as §1
# ELK4 = target: T9, ELK4 (Homo sapiens, UniProt P28324-2 1-405)
# T9 sequence: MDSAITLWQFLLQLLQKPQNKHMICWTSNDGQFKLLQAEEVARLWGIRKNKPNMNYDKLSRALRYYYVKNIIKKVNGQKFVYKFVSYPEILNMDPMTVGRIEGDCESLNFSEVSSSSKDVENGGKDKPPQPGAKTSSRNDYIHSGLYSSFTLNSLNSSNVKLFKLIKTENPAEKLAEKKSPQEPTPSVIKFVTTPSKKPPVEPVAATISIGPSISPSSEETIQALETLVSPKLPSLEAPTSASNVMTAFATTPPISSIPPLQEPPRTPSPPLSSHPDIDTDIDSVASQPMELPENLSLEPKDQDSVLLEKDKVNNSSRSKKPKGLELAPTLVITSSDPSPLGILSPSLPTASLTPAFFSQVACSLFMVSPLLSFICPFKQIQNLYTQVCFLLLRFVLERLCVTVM
# In short: as §1
# ETV2 = target: T10, ETV2 (Homo sapiens, UniProt O00321 1-342)
# T10 sequence: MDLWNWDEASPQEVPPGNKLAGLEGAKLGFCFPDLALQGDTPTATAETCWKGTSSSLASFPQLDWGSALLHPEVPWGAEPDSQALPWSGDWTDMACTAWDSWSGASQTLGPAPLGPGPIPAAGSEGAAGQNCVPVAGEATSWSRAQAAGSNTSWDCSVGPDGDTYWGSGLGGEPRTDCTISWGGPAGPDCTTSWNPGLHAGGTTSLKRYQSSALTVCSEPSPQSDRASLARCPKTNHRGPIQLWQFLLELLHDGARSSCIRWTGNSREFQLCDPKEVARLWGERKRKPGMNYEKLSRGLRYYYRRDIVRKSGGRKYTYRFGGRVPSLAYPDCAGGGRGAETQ
# In short: as §1
# ELF3 = target: T11, ELF3 (Homo sapiens, UniProt P78545 1-371)
# T11 sequence: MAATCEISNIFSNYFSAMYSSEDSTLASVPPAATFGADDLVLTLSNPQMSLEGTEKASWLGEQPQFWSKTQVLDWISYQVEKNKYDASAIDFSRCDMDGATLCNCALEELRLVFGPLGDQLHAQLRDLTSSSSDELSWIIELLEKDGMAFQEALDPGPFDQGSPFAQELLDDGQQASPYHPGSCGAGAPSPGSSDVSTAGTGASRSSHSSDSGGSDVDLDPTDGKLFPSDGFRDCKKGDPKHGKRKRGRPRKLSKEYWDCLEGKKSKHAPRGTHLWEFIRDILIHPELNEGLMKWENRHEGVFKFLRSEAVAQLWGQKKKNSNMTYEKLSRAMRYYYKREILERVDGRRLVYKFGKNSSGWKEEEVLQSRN
# In short: as §1
# CRX = CRX (Homo sapiens, UniProt O43186 1-299)
# Chain of CRX (O43186 whole entry): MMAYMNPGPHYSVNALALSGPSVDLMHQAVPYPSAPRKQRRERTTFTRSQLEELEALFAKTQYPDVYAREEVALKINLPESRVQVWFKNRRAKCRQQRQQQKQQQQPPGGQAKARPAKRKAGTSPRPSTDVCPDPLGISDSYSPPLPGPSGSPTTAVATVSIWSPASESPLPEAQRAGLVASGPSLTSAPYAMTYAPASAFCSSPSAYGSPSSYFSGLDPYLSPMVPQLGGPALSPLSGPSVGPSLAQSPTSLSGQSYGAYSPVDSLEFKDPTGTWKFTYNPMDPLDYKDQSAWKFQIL
# In short: as §1
# ETV1 = ETV1 (Homo sapiens, UniProt P50549 1-477)
# Chain of ETV1 (P50549 whole entry): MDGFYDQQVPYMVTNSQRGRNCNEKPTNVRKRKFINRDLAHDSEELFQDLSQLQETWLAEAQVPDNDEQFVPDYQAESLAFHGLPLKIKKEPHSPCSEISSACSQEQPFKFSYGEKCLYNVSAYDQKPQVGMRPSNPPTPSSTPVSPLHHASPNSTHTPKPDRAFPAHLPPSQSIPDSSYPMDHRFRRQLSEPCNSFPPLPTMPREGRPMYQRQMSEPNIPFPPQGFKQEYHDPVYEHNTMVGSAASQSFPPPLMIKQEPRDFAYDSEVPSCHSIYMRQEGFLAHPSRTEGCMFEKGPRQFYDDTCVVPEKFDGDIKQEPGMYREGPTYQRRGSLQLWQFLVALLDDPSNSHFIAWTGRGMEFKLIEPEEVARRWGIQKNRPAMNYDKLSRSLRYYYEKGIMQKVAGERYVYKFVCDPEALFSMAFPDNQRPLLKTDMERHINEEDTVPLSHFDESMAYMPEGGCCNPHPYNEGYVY
# In short: as §1
Sequence,binding signal (FLI1),binding signal (ELK1),binding signal (GABPA),binding signal (ERG),binding signal (ELF1),binding signal (EHF),binding signal (SPI1),binding signal (SPIB),binding signal (ELK3),binding signal (FEV),binding signal (ETV5),binding signal (SPIC),binding signal (ELF4),binding signal (ELK4),binding signal (ETV2),binding signal (ELF3),binding signal (CRX),binding signal (ETV1)
CCTGTA,"1.31 fold enrichment (6-mer frequency, TF over GST control)","1.16 fold enrichment (6-mer frequency, TF over GST control)","1.12 fold enrichment (6-mer frequency, TF over GST control)","1.28 fold enrichment (6-mer frequency, TF over GST control)","1.14 fold enrichment (6-mer frequency, TF over GST control)","1.14 fold enrichment (6-mer frequency, TF over GST control)","1.28 fold enrichment (6-mer frequency, TF over GST control)","1.19 fold enrichment (6-mer frequency, TF over GST control)","1.28 fold enrichment (6-mer frequency, TF over GST control)","1.2 fold enrichment (6-mer frequency, TF over GST control)","1.26 fold enrichment (6-mer frequency, TF over GST control)","1.23 fold enrichment (6-mer frequency, TF over GST control)","1.25 fold enrichment (6-mer frequency, TF over GST control)","1.16 fold enrichment (6-mer frequency, TF over GST control)","1.21 fold enrichment (6-mer frequency, TF over GST control)","1.09 fold enrichment (6-mer frequency, TF over GST control)","1.04 fold enrichment (6-mer frequency, TF over GST control)","1.3 fold enrichment (6-mer frequency, TF over GST control)"
ATCACA,"1.06 fold enrichment (6-mer frequency, TF over GST control)","1.09 fold enrichment (6-mer frequency, TF over GST control)","1.11 fold enrichment (6-mer frequency, TF over GST control)","1.02 fold enrichment (6-mer frequency, TF over GST control)","1.13 fold enrichment (6-mer frequency, TF over GST control)","1.04 fold enrichment (6-mer frequency, TF over GST control)","1.06 fold enrichment (6-mer frequency, TF over GST control)","1.02 fold enrichment (6-mer frequency, TF over GST control)","1.13 fold enrichment (6-mer frequency, TF over GST control)","1.11 fold enrichment (6-mer frequency, TF over GST control)","1.13 fold enrichment (6-mer frequency, TF over GST control)","1.09 fold enrichment (6-mer frequency, TF over GST control)","1.1 fold enrichment (6-mer frequency, TF over GST control)","1.02 fold enrichment (6-mer frequency, TF over GST control)","1.25 fold enrichment (6-mer frequency, TF over GST control)","1.15 fold enrichment (6-mer frequency, TF over GST control)","1.16 fold enrichment (6-mer frequency, TF over GST control)","1.04 fold enrichment (6-mer frequency, TF over GST control)"

# Reference: PMC7862700, “An all-to-all approach to the identification of sequence-specific readers for epigenetic DNA modifications on cytosine”
